Our source for the z-score and composite z-score values is PubChem BioAssay.

Assay [1] can be described thus: optical density shifts of acrAB sulA E. coli – strain DRC41, OD650, 48 h, E. coli filamentation inducer project, primary screen (AID 1152).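 Further: E. coli MC1000 strain DRC41 lacking acrAB efflux pump and sulA.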 To be noted: higher = more signal, called active from +8 up or from −8 down.
Assay [2] can be described thus: probe aLefty1 binding on compound microarray – biochemical, small-molecule microarray, 635/667 nm fluorescence, primary screen (AID 1153).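 Further: score merges spot fluorescence with signal-to-noise ratio from the scanned slide images.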 Particulars: higher = more signal.
A short description of assay [3]: plasmodial surface anion channel blockers, osmotic lysis – cell-based, P. falciparum Indochina, OD700, 1 h, primary screen (AID 1154). To be noted: P. falciparum Indochina infected RBC osmotic lysis, higher = more signal, called active from +8 up or from −8 down.
Assay [4] is described as follows: plasmodial surface anion channel blockers, osmotic lysis – cell-based, P. falciparum Indochina, OD700, 2 h, primary screen (AID 1155).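 Further: lysis reports solute entry through the parasite surface anion channel PSAC.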 To be noted: P. falciparum Indochina infected erythrocytes, higher = more signal, called active from +8 up or from −8 down.
A short description of assay [5]: changes in parasitized red cell lysis, either direction – P. falciparum Indochina, OD700, 3 h, PSAC antagonist project, primary screen (AID 1156). Particulars: P. falciparum-infected erythrocytes, osmotic lysis, higher = more signal, called active from +8 up or from −8 down.
Assay [6] is described as follows: plasmodial surface anion channel blockers, osmotic lysis – cell-based, P. falciparum Indochina, OD700, 18 h, primary screen (AID 1157). Particulars: P. falciparum Indochina infected erythrocytes, osmotic lysis OD700, 18 h; higher = more signal, called active from +8 up or from −8 down.
Assay [7] in a line: S6 kinase pathway phospho-S6 level changes – cell-based, A549, cytoblot, luminescence, serum-stimulated, primary screen (AID 1158).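 Further: serum-stimulated A549 lung adenocarcinoma cells; signal is phosphorylated S6 detected by cytoblot immunostaining with HRP secondary.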 Particulars: 5 h, higher = more signal.
In assay [8] the target is NADPH oxidase 2 (Homo sapiens) (UniProt P04839). As to the kind of experiment: compounds shifting NOX2 Amplex Red fluorescence – cell-based, HEK293-NOX2, PMA-stimulated, NOX inhibitor project, primary screen (AID 1159). Further: test concentration not given here. Particulars: 45 min, higher = more signal, called active from +8 up or from −8 down.
The target in assay [9] is NADPH oxidase 4 (Homo sapiens) (UniProt Q9NPH5). In words: compounds shifting NOX4 Amplex Red fluorescence – cell-based, HEK293-NOX4, tetracycline-induced, NOX inhibitor project, primary screen (AID 1160). To be noted: HEK293-NOX4, Amplex Red H2O2 fluorescence, 45 min; higher = more signal, called active from +8 up or from −8 down.
Assay [10] has as its target NADPH oxidase 5 (Homo sapiens) (UniProt Q96PH1). As to the kind of experiment: compounds shifting NOX5 Amplex Red fluorescence – cell-based, HEK293-NOX5, NOX inhibitor project, primary screen (AID 1161). Particulars: HEK293-NOX5, ionomycin, 45 min, higher = more signal.
Assay [11] in a line: compound effects on lung adenocarcinoma cell viability – A549, calcein-AM fluorescence, 48 h, basal, profiling panel (AID 1162). Further: test concentration not given here. To be noted: higher = more signal.
Assay [12] can be described thus: compound effects on differentiated 3T3-L1 adipocyte viability – cell-based, 3T3-L1 adipocytes, calcein-AM fluorescence, 48 h, basal, profiling panel (AID 1163). Further: test concentration not given here. To be noted: 3T3-L1 adipocytes viability, higher = more signal.
A short description of assay [13]: compound effects on hepatocellular carcinoma cell viability – HepG2, calcein-AM fluorescence, 48 h, basal, profiling panel (AID 1164). Further: test concentration not given here. To be noted: higher = more signal.
The nature of assay [14]: compound effects on multiple myeloma cell viability – MM1S, calcein-AM fluorescence, 48 h, basal, profiling panel (AID 1165).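 Further: viability of MM1S multiple myeloma cells under basal unstimulated conditions; test concentration not given here.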 To be noted: higher = more signal.
Assay [15] in a line: calcein-AM signal in unstimulated myeloma cells – cell-based, calcein-AM fluorescence, 48 h, PK04 Diversity Set, profiling panel (AID 1166).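 Further: cells grown under basal conditions without added stimulus; test concentration not given here.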 Particulars: RPMI8226 myeloma viability, higher = more signal.
A short description of assay [16]: JC-1 mitochondrial signal, unstimulated HepG2 cells – cell-based, JC-1 fluorescence, 24 h, 100 nL compound, profiling panel (AID 1167). Further: test concentration not given here. Particulars: HepG2 mitochondrial potential, higher = more signal.
Assay [17] can be described thus: JC-1 mitochondrial signal, unstimulated adipocytes – cell-based, JC-1 fluorescence, 3T3-L1 adipocytes, 24 h, 100 nL compound, profiling panel (AID 1168). Further: test concentration not given here. To be noted: JC-1 mitochondrial fluorescence, higher = more signal, called active from +8 up or from −8 down.
Assay [18] is described as follows: JC-1 mitochondrial signal, unstimulated myeloma cells – cell-based, JC-1 fluorescence, RPMI8226, 24 h, 100 nL compound, profiling panel (AID 1169). Further: test concentration not given here. Particulars: JC-1 mitochondrial potential fluorescence, higher = more signal.
The nature of assay [19]: JC-1 mitochondrial signal, unstimulated MM1S myeloma – cell-based, JC-1 fluorescence, 24 h, 100 nL compound, profiling panel (AID 1170). Further: test concentration not given here. Particulars: MM1S mitochondrial potential, higher = more signal.
The nature of assay [20]: resazurin metabolic signal in A549 cells – cell-based, resazurin fluorescence, 24 h, PK04 Diversity Set, profiling panel (AID 1171). Further: test concentration not given here. Particulars: A549 viability, higher = more signal, called active from +8 up or from −8 down.

SMILES strings stand for the structures. Activity calls are given as the source filed them.

Sequence of NADPH oxidase 2 (Homo sapiens) (P04839 whole entry, looked up): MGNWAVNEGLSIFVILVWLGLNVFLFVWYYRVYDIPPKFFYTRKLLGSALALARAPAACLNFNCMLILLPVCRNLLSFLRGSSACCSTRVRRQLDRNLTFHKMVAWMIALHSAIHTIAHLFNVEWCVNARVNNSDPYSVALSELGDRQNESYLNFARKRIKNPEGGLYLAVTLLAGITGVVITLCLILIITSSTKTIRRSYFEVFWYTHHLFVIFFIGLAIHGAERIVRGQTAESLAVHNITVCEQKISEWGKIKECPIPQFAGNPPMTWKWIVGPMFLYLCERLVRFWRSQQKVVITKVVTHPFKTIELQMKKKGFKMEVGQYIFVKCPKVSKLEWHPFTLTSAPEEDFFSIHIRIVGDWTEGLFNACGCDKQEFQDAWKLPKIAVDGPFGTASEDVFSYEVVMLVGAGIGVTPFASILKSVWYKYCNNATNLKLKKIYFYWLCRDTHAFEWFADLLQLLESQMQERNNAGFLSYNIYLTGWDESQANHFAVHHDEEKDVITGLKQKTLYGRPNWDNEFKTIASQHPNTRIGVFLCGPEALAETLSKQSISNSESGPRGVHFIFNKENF
Sequence of NADPH oxidase 5 (Homo sapiens) (Q96PH1 whole entry, looked up): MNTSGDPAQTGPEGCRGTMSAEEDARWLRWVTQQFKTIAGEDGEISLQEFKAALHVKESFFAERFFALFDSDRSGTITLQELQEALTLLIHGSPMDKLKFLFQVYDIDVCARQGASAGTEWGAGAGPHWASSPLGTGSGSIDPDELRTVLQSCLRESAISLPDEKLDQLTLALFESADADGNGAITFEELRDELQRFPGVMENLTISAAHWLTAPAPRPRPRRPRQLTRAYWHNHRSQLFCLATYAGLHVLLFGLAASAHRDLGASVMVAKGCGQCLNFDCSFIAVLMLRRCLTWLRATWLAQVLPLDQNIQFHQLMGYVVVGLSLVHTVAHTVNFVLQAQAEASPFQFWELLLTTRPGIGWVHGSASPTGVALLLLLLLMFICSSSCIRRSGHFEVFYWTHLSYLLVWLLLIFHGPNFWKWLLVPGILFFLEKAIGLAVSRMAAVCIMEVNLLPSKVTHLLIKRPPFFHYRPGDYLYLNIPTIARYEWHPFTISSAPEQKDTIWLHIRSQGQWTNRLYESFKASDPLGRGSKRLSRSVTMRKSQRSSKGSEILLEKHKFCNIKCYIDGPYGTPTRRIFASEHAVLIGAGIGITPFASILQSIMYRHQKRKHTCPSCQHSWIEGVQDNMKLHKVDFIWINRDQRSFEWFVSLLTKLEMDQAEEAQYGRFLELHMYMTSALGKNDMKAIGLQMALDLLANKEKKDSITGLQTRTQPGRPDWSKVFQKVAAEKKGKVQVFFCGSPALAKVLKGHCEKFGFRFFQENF
Sequence of NADPH oxidase 4 (Homo sapiens) (Q9NPH5 whole entry, looked up): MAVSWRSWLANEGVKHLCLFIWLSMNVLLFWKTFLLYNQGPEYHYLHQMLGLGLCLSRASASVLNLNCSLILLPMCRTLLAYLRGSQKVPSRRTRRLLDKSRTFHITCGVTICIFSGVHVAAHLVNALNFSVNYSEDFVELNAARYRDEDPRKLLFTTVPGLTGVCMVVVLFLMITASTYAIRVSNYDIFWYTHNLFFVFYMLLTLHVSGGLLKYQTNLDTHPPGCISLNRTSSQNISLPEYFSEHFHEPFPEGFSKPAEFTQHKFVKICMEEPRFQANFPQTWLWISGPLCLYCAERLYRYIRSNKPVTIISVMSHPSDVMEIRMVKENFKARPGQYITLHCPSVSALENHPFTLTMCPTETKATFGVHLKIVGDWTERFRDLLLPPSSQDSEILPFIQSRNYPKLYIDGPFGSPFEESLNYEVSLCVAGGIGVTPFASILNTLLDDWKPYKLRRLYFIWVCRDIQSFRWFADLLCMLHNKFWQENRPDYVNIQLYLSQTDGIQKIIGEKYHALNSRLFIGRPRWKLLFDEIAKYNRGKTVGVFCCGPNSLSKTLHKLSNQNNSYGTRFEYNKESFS

For the compound `COCCOC(=O)N1C(=O)[C@@]2(c3ccccc31)[C@H](C(N)=O)[C@H]1C(=O)O[C@H](c3ccccc3)[C@H](c3ccccc3)N1[C@@H]2c1ccccc1OCCO`, the z-score in assay [1] was 0.582 (inactive); in assay [3], 3.59 (inactive); in assay [4], 1.14 (inactive); in assay [5], -0.0776 (inactive); in assay [6] it was 1.2 (inactive); in assay [7], 0.404. The z-score is 1.56 (inactive) in assay [8]; 1.43 (inactive) in assay [9]; 0.483 in assay [10]; -0.421 in assay [11]; 1.59 in assay [12]; -1.42 in assay [13]. For the same compound, the z-score in [14] was -3.2; in [15], -4.53; in assay [16], -0.728; in assay [17] it was 0.633 (inactive); in assay [18], -1.1; in [19], -0.0748. In addition, the z-score in assay [20] was -1.54 (inactive). Moreover, in assay [2], the composite z-score is 0.144.
In the case of `COC(=O)[C@H](C)NC(=O)CCC1CC(OC(=O)NCc2cccc3ccccc23)CC2(CCCC(COC(=O)NCC3CCCCC3)O2)O1` (stereo not given in full), the z-score in assay [1] is -0.484 (inactive); in [3], 0.994 (inactive); in assay [4] it was -0.35 (inactive); in assay [5] it was -0.555 (inactive); in assay [6] it was 0.125 (inactive); in assay [7] it was -0.444. Moreover, the z-score in assay [8] is 0.17 (inactive); in assay [9], 0.236 (inactive); in assay [10] it was 0.469; in assay [11], -0.332; in assay [12], -0.687; in assay [13] it was 0.385. Moreover, the z-score is -0.875 in [14]; 0.913 in assay [15]; 1.38 in assay [16]; -0.477 (inactive) in assay [17]; -0.188 in assay [18]; -0.652 in assay [19]. In addition, the z-score in assay [20] was 0.458 (inactive). The composite z-score in [2] was -0.325.
As to `COc1ccc(O[C@@H]2[C@H](O)CO[C@H]2C=CC#Cc2ccccc2)cc1`, the z-score in assay [1] was -0.939 (inactive); in [3], 2.74 (inactive); in assay [4], 0.488 (inactive); in assay [5], 0.356 (inactive); in assay [6], 0.0508 (inactive); in [7] it was -0.367. The z-score in assay [8] was 0.0749 (inactive); in assay [9] it was 1.23 (inactive); in assay [10], 1.46; in assay [11], -0.128; in [12], 0.392; in [13] it was 0.0395. For the same compound, the z-score in assay [14] is -2.54; in [15] it was -0.0849; in [16], -0.445; in assay [17], -0.403 (inactive); in assay [18], 0.617; in [19], 0.113. Further, the z-score in [20] was 0.357 (inactive). Moreover, in assay [2], the composite z-score is -0.147.
On to `CO[C@@H]1COC(=O)CC=C[C@@H](C)[C@@H]2C=C[C@H](O)[C@@H](COC(=O)[C@H](C)NC(=O)CC=C[C@H]1C)O2`, for which the z-score in [1] is 0.457 (inactive); in assay [3] it was -0.761 (inactive); in [4], -1.27 (inactive); in [5], 0.564 (inactive); in assay [6] it was -2.4 (inactive); in [7], -0.309. In addition, the z-score in assay [8] was -0.573 (inactive); in assay [9], 0.165 (inactive); in assay [10], 0.605; in assay [11] it was 0.495; in [12], 0.29; in [13], -0.857. The z-score in assay [14] is 0.23; in [15], 0.706; in assay [16], -0.086; in assay [17] it was -1.62 (inactive); in [18], 0.583; in assay [19], -0.385. For the same compound, the z-score in [20] was 0.612 (inactive). Further, the composite z-score in assay [2] was -0.626.
Consider `COCC1=C2[C@@H](CCc3ccccc3)OB(O)C[C@@H]2n2c(=O)n(-c3ccccc3)c(=O)n2C1`, for which the z-score in assay [1] is -0.144 (inactive); in assay [3], 1.88 (inactive); in assay [4], -0.256 (inactive); in assay [5], -0.698 (inactive); in assay [6], -0.235 (inactive); in [7] it was 0.214. Further, the z-score in [8] is -0.421 (inactive); in assay [9], -2.2 (inactive); in assay [10] it was -1.48; in assay [11] it was -0.0316; in assay [12], -0.174; in assay [13], 0.602. In addition, the z-score in assay [14] was -0.0123; in assay [15], -0.412; in [16], -1.83; in assay [17] it was 0.619 (inactive); in assay [18], 0.164; in assay [19], 0.368. Further, in [20], the z-score was -0.566 (inactive). Further, the composite z-score in assay [2] is -0.0816.
`COC(=O)CC=C[C@H](C)[C@@H](OCc1ccccc1Br)C(C)C`: the z-score in assay [1] was 0.358 (inactive); in assay [3], 0.644 (inactive); in [4], 0.673 (inactive); in assay [5], 1.01 (inactive); in assay [6], 0.589 (inactive); in [7], 0.104. For the same compound, the z-score in [8] is 1.04 (inactive); in assay [9] it was 0.478 (inactive); in [10], 0.457; in assay [11], 0.921; in [12], 0.0901; in assay [13] it was 1.34. Moreover, the z-score in [14] is 0.426; in assay [15], 0.736; in [16], 0.744; in assay [17] it was 0.319 (inactive); in assay [18], 0.00667; in [19] it was -0.822. The z-score in assay [20] is -0.307 (inactive). The compound further returned a composite z-score in assay [2] of -0.149.
As for `CCN1C(=O)[C@H]2[C@H]3[C@H](O)[C@H](O)CC(=NOC[C@@H](C)[C@H](OCc4ccccc4)C(C)C)[C@@H]3CC[C@H]2C1=O`, the z-score in assay [1] is 0.618 (inactive); in assay [3], 0.551 (inactive); in assay [4], 0.106 (inactive); in assay [5], 0.061 (inactive); in assay [6], 0.0723 (inactive); in assay [7], -0.357. Moreover, the z-score in assay [8] is -0.136 (inactive); in [9] it was 0.338 (inactive); in assay [10], -0.287; in [11], -0.0364; in assay [12], 0.387; in [13], -0.755. Besides, the z-score in [14] was -1.76; in [15], -1.24; in [16] it was -1.39; in assay [17], -2.19 (inactive); in assay [18], -0.279; in [19], -0.187. Moreover, in assay [20], the z-score was -0.295 (inactive). Moreover, the composite z-score in assay [2] was -0.144.
Regarding `CCCC[C@@H]1C[C@H]1[C@@H](NS(=O)(=O)c1cccc2cccnc12)c1ccc(-c2ccccc2)cc1`, the z-score in assay [1] was -1.29 (inactive); in assay [3], 1.58 (inactive); in assay [4], 0.985 (inactive); in assay [5], 0.336 (inactive); in [6], 0.764 (inactive); in assay [7], -0.464. For the same compound, the z-score was 0.0564 (inactive) in [8]; -1.29 (inactive) in assay [9]; 1.21 in assay [10]; -1.11 in [11]; -1.08 in assay [12]; -0.0369 in assay [13]. The z-score in [14] was 0.252; in assay [15] it was 0.0748; in [16] it was -1.13; in assay [17], -0.43 (inactive); in [18], -0.214; in assay [19], -1.49. Besides, in assay [20], the z-score was 0.239 (inactive). For the same compound, the composite z-score in [2] came to 0.0217.
For `O[C@@H](Cc1ccccc1)[C@H]1C2C=CCCC(c3ccccc3)=C2CN1Cc1cccc(Cl)c1` (stereo not given in full), the z-score is 3.28 (inactive) in assay [1]; 4.33 (inactive) in assay [3]; 0.669 (inactive) in assay [4]; 1.16 (inactive) in [5]; 0.476 (inactive) in assay [6]; 0.459 in assay [7]. Moreover, the z-score in assay [8] is -0.384 (inactive); in [9], -0.868 (inactive); in assay [10], -0.41; in [11] it was 1.89; in assay [12], 0.101; in assay [13], 0.662. The z-score in [14] is -3.27; in assay [15], -3.43; in assay [16] it was 0.514; in [17] it was -0.366 (inactive); in [18], -1.09; in assay [19], -0.823. Further, the z-score in assay [20] was 0.75 (inactive). The same compound showed a composite z-score in assay [2] of -0.104.
